Key:
Assay in all cases: PBM binding z-score (relative to random genomic background probes); higher = stronger binding; sequences stand for … in GC…GCGATTGACAGCGTAGAATGAAGG
[1] = test system: RARb homodimer (NR concentration 270 nM)
Method in brief: (§1)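 Scanned fluorescence from custom Agilent 4×180K protein-binding microarrays was regression-normalized. Binding z-scores use random background probes as reference. Ligand-free nuclear receptor dimers were incubated on the arrays for 1 h and detected with antibodies against each partner (one per run).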

[2] = test system: RARg:RXRa (NR concentration 270 nM, RXRa partner concentration 90 nM)
Method in brief: as §1

[3] = test system: RARg homodimer (NR concentration 270 nM)
Method in brief: as §1

[4] = test system: RXRa DBDmut IVT, anti-RXR (DBD mutation: RXRa K156A/R161A, NR concentration 90 nM)
Method in brief: as §1

[5] = test system: RXRa homodimer (NR concentration 180 nM)
Method in brief: as §1

[6] = test system: THRa:RXRa (NR concentration 90 nM, RXRa partner concentration 90 nM)
Method in brief: as §1

[7] = test system: THRa homodimer (NR concentration 90 nM)
Method in brief: as §1

[8] = test system: VDR homodimer (NR concentration 270 nM)
Method in brief: as §1

Row | Sequence | PBM binding z-score [1] | PBM binding z-score [2] | PBM binding z-score [3] | PBM binding z-score [4] | PBM binding z-score [5] | PBM binding z-score [6] | PBM binding z-score [7] | PBM binding z-score [8]
1 | TCTAGTTGGACACGGAGGTCACACACGACGGGTA | 4.2 | 3.95 | 3.96 | 0.997 | 4.47 | 3.6 | 2.32 | 2.67
2 | TCTCGGAGGACACGAAAGGTCAGAGGTCGACATC | 5.07 | 5.51 | 5.38 | 1.21 | 6.06 | 3.99 | 1.69 | 2.12
3 | ATCGCTAGGTAAGACTCAGTTCAGTGAAGAACGC | -0.147 | -0.35 | -0.262 | -0.408 | -0.428 | 0.249 | -0.192 | 0.334
4 | AGAATGAGGTTACCAAAGATCAGGGAAACGCTTG | 0.765 | 2.19 | 1.68 | 1.25 | 2.57 | 3.04 | 0.9 | 0.1
5 | GATACAGGGTAAAGGCCAGAGTACGCGTATTGAT | 0.909 | 0.831 | 0.93 | -0.389 | 0.877 | 0.316 | -0.482 | -0.0194
6 | CGTCCAAGGTCAATGCTAGGTCAGTCAAAGCATT | 5.08 | 7.7 | 6.73 | 3.62 | 5.82 | 4.52 | 2.99 | 3.23
7 | AGTCCAAGTTCATCTAGGTAACGTAAGATATGCT | 2.25 | 2.91 | 3.37 | 4.78 | 2.26 | 2.76 | 0.459 | 5.97
8 | ACTAGCAGCCCAAGGGTCACTCAAGATTAGTCCG | 3.74 | 3.55 | 3.23 | 0.283 | 3.67 | 2.45 | 0.307 | 0.863
9 | CCTGCTAGGTCATAGTCAGCTAATCTACAGTATG | 2.32 | 3.3 | 3.57 | 2.08 | 2.13 | 2.62 | 0.766 | 0.519
10 | CCTACTGGGCCATTCAGAGGTCGTTGATCATATG | 1.58 | 1.55 | 0.872 | 0.268 | 1.05 | 1.28 | 0.339 | 2.12
11 | AATACAGGGTCATCGTAGTCCAGAGTACGCACAG | 3.56 | 5.76 | 4.86 | 3.42 | 6.39 | 4.18 | 1.83 | 4.22
12 | AGTCAAAGTTCACTAGGTAACGTAAGATTCAGCT | 3.81 | 4.81 | 5.08 | 4.23 | 3.76 | 2.22 | 0.232 | 3.29
13 | TGTCAAAGTTCAAATGTAACGTAAGTATCCACAC | 3.94 | 5.53 | 5.93 | 4.69 | 5.3 | 2.16 | -0.283 | 4.11
14 | CGTCCAAGGTCAATGCTATGTCAGTGAAAGCATT | 4 | 5.86 | 6.28 | 3.14 | 4.94 | 3.81 | 1.93 | 2.37
15 | TCTCGGAGGACACGAAAGGTTAGAGCTCGACATC | 2.16 | 1.94 | 2.3 | 0.867 | 1.4 | 2.41 | 0.435 | 0.0953
16 | TCTTGTAAATCAACAGGAGGTTAAGAAAGATCGA | 0.787 | 0.681 | 0.518 | 1.04 | 1.11 | 0.911 | -0.242 | 0.513
17 | CCTCCTAGGTCATGGTCAGCTAATCTACAGTATG | 3.55 | 3.91 | 4.49 | 1.04 | 2.93 | 3.09 | 1.92 | 0.641
18 | CAAACTAGGTCACGAAAAGTCAAAGTCGAATGAC | 3.38 | 4.82 | 5.38 | 1.53 | 3.85 | 3.35 | 1.25 | 0.644
19 | CCTACTGGGGCAAAGGTTACCATACTCAGTACGA | 2.27 | 3.72 | 1.99 | 0.241 | 3.86 | 1.85 | -0.303 | 0.381

Row | Sequence | PBM binding z-score [1] | PBM binding z-score [2] | PBM binding z-score [3] | PBM binding z-score [4] | PBM binding z-score [5] | PBM binding z-score [6] | PBM binding z-score [7] | PBM binding z-score [8]
20 | ACTAGCAGGACAAGGGTCACTCAAGATTAGTCCG | 3.75 | 4.12 | 3.61 | 0.928 | 3.68 | 3.04 | 0.529 | 2.01
21 | AGAATGAGGTTAAGATAAGGGAAACAGAATACAT | 1.07 | 2.11 | 1.69 | 0.785 | 2.6 | 2.71 | 1.05 | 0.183
22 | ACTAGTTGGTCGGCTGAGGTCACACACAATTCGG | 4.05 | 3.76 | 3.25 | 1.12 | 4.19 | 4.77 | 5.24 | 3.84
23 | TTACCAAGGTGCAGGTCGTTGATCCCTCTGTAGA | 0.634 | 0.0227 | -0.225 | 0.43 | 0.481 | 0.675 | 0.0392 | 0.805
24 | TCTCGGAGGACACGTAGGTCAGAGCTTTCCAGAG | 2.65 | 2.17 | 2.67 | 0.656 | 1.04 | 2.44 | 0.686 | 0.567
25 | GTTAGCAGGCCATTTGGGTCACTCAATGACGGGC | 1.8 | 1.15 | 1.5 | 0.133 | 0.847 | 1.79 | 0.575 | 0.779
26 | ATATGTTGGTTAAGGGTCATTCAGGTTGGTTCGC | 3.84 | 4.07 | 3.25 | 2.11 | 4.9 | 3.25 | 2.24 | 4.89
27 | GATACAGGGTCAAGGCCAGAGCACGCGTATTGAT | 3.82 | 5.4 | 4.9 | 2.27 | 5.45 | 3.6 | 1.34 | 1.92
28 | TCATGTAGATCAGCAGGTTAAGAAAGCTGGCCAA | -0.0199 | -0.0908 | -0.0942 | 0.626 | 0.381 | 0.195 | -0.553 | -0.749
29 | ACCATTAGTTGACTTAGGGCAACCGATACGACGC | 1.34 | 0.733 | 0.851 | 0.744 | 0.478 | 1.61 | 0.915 | 0.163
30 | GCTAGTTAGTCAGTAAAAGGTCACACACCGGTCG | 5.02 | 4.93 | 4.43 | 0.44 | 5.22 | 3.49 | 1.36 | 1.62
31 | GCAGACAGGTGAAACGCAGGTAAGTCAGGGTGGC | 0.216 | 0.37 | 0.249 | -0.846 | 0.479 | 0.9 | -0.575 | -0.728
32 | TCTAGCAGGCGAGAGGGTCACTCAAGAGGTACGG | 2.17 | 2.04 | 1.83 | -0.024 | 2.15 | 1.52 | -0.333 | 0.103
33 | CCTTACGGCTCACTGACAGGTTATAGCATTTGGA | 0.213 | 0.216 | 0.301 | 0.689 | 0.388 | 0.0321 | 0.195 | -0.0205
34 | GTGCCAAGGTGAATAGGTCGTTGATGAGTAGGCG | 1.92 | 2.61 | 1.46 | -0.262 | 1.55 | 1.72 | 0.56 | -0.115
35 | CCTACTGGGCCATTCAGCGGTCATTGATCATATG | 1.85 | 1.97 | 1.02 | -0.0941 | -0.0428 | 0.283 | 0.0718 | 0.166
36 | CTTCAAAGTTCAACTAAGGTAACGTAAAGCACGC | 4.33 | 5.92 | 6.84 | 4.36 | 5.26 | 5.38 | 2.06 | 3.94
37 | ACTATGAGTTGACTTAGGGCAACCGATACGACGC | 1.06 | 1.07 | 1.2 | 1.49 | 0.819 | 2.22 | 0.414 | 1.26
38 | CTACCAAGGTGAACAAGATCGTTGATTACTATTC | 0.653 | 0.951 | 0.995 | 0.225 | 0.874 | 1.66 | 0.798 | -0.0814

Row | Sequence | PBM binding z-score [1] | PBM binding z-score [2] | PBM binding z-score [3] | PBM binding z-score [4] | PBM binding z-score [5] | PBM binding z-score [6] | PBM binding z-score [7] | PBM binding z-score [8]
39 | TCGAGTAGGTTAGTCGGGGCATTTAGCCAACATA | 0.426 | 0.175 | -0.0384 | 0.477 | 0.261 | 1.12 | -0.042 | 0.418
40 | AATACAAGGTCACTAGGCCAGAGTAGGTACGAAT | 4.18 | 5.73 | 6.29 | 3.29 | 5.53 | 3.95 | 2.4 | 2.75
41 | TCTCGGAGGACACGAAAGGACAGAGCTCGACATC | 1.82 | 1.33 | 2.48 | 0.518 | 0.152 | 2.23 | 0.669 | -0.424
42 | GCAGACAGGTGAAACGCCGGTAACTCAGGGTGGC | -0.057 | 0.644 | 0.166 | -0.634 | 0.513 | 0.157 | -0.511 | -0.512
43 | CCTAGCAGGCCAGTCTGGGTCACTCAAGGCTTGA | 2.01 | 1.09 | 1.2 | -0.216 | 1.05 | 3.14 | 0.462 | -0.0969
44 | CGAACTAGGTCATTCACAGGACAGTGAATAGTAA | 2.81 | 4.97 | 4.43 | 2.48 | 2.55 | 2.91 | 0.979 | 1.29
45 | AGAACGAGGGCAGTGAGTTGATAGCACGGGTGGC | 0.73 | 0.413 | 0.886 | 1.24 | 0.269 | 0.176 | -0.413 | 2.23
46 | CCTACTAGGTCAATGGTCAGCTAAAGCAGCTCGC | 3.28 | 3.39 | 4.16 | 1.71 | 2.26 | 2.47 | 0.868 | 0.437
47 | CGAACTAGGTCAGACCAGGACAGTGAAGGATGAT | 2.36 | 2.82 | 3.53 | 0.518 | 1.51 | 4.75 | 0.741 | -0.102
48 | CAGCCTAGGTCAGCGCCAGTATAGGAGGAACGTT | 2.6 | 2.85 | 4.04 | 0.449 | 1.55 | 2.05 | 0.498 | -0.621
49 | AGAATGAGGTTATTAAGGTCAGGGAATTGCGGTC | 4.31 | 4.16 | 3.63 | 2.88 | 4.62 | 4.71 | 5.16 | 4.86
50 | GCATATAGGTAATACAATGTGAAAGTCCGATTGT | -0.3 | 0.415 | 0.478 | 0.58 | 0.305 | 0.425 | -0.105 | 0.523
51 | TCGTGTAGGTTAGTCGGGGCATTCAGCCAACATA | 1.23 | 0.373 | 0.49 | 1.14 | 0.427 | 1.55 | 0.941 | 1.28
52 | ATACCAAGGTGATCGTGAGATCGTTGATACTAAC | 0.108 | 0.309 | 0.133 | 0.00637 | 0.0742 | 0.704 | 0.421 | 0.0841
53 | CCTTACGGGTCACTGACGGGTTATAGCATTTGGA | 3.38 | 5.58 | 4.49 | 1.51 | 5.1 | 2.74 | 0.301 | 0.822
54 | TCATATAGGTAAACAGATGAAAGTCCGTAAGTTA | 0.099 | 0.636 | 0.431 | 1.38 | 0.703 | 0.419 | -0.0722 | 0.455
55 | CCTCGCAGGACAACAGGAGGTCAGAGCTGCCAGA | 3.19 | 2.79 | 2.57 | 0.186 | 1.86 | 2.51 | 0.912 | 1.05
56 | TTACCAAGGTGCGCTGAGGTCGTTGATCCAACTC | 1.13 | 0.294 | -0.0595 | 1.12 | 0.936 | 3.59 | 1.87 | 3.64
57 | GGAACGAGGGCATTCGAGTTGATAACATGGCGAT | 0.66 | 1.41 | 1.74 | 3.17 | 1.08 | 3.37 | -0.138 | 3.48

From the supplement of paper PMC6555819
